Screening data from PubChem BioAssay.
DT40 TDP1 no CPT: qHTS for Inhibitors of human tyrosyl-DNA phosphodiesterase 1 (TDP1): qHTS in cells in absence of CPT; DT40 Tdp1-/- hTDP1 cells, no CPT, ATP luminescence, 48 h; Potency, µM (highest dose often 46.2 µM), without a hit: at the highest dose activity change, negative = growth inhibition, actives largely listed as inhibitors; hit rate 15% among 420,000; further: potency means the concentration at half of the fitted maximal effect; on the % scale 0 is the no-effect control and ±100 the full control effect; nearly all actives have a fitted effect of over 55% in size
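Camptothecin absent (DMSO only). Human TDP1-complemented DT40 knockout cells, 400 cells/well, 37 °C for minimum 48 hr; ATP measured via CellTiter-Glo, 30 min dark incubation, luminescence.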
TGFb SMAD3 inh: blocks TGF-b signaling. HepG2 CAGA-GFP TGF-b/SMAD3 reporter, GFP fluorescence, 18 h; TGF-beta stimulated, 500 pg/mL final. Potency, µM (titrated, usually from 46.1 µM), without a hit: top-dose activity, negative = inhibition, actives largely listed as inhibitors. hit rate 1.2% among 410,000; further: potency means the concentration at half of the fitted maximal effect; on the % scale 0 is the no-effect control and ±100 the full control effect; nearly all actives have a fitted effect of over 65% in size
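Per well, imaged GFP fluorescence of HEPG2 CAGA-GFP cells gives the signal; cells get compound, then TGF-beta (500 pg/mL final), 18 h at 37 degrees C; %Activity versus -TGF-beta and +DMSO controls.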
HepG2 tox: kills HepG2 cells in TGF-b inhibitor counter-screen; HepG2 CAGA-GFP viability, ATP luminescence, 18 h; Potency, µM (titrated, usually from 46.1 µM), without a hit: at the top dose activity change, negative = cytotoxicity, usual class: cytotoxic; hit rate 0.76% among 410,000; AID 588856; further: potency means the concentration at half of the fitted maximal effect
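CellTiter-Glo luminescence gave cytotoxicity after 18 hours at 37 degrees C. The cells were HepG2 CAGA-GFP in 1% FBS DMEM, stimulated with 500 pg/mL TGF-beta after compound addition. %Activity was normalised to no-cell wells (complete cell-killing) and DMSO (no toxicity), and curves were fitted and classified.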
IL1B secr inh: blocks inflammasome-driven IL-1 beta release. THP-1 LPS/ATP IL-1B secretion, AlphaLISA, 16 h; hits give low values. activity change, % at 57.5 µM. hit rate 4.7% among 360,000. AID 743279; in the data active means activity change below about -50%; inconclusive means mostly about -30% to -49%; further: on the % scale 0 is the no-effect control and ±100 the full control effect
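Secreted IL-1B measured by AlphaLISA bead assay after 16 h compound exposure of THP-1 cells; compounds (final up to 57.5 uM) added 1 h before LPS (250 ng/mL) and ATP (1.25 mM) stimulation; lower signal means less secretion.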
DT40 TDP1 CPT: growth inhibition of DT40 Tdp1-/-;hTDP1 cells with camptothecin (screen for TDP1 inhibitors); chicken DT40 Tdp1-/-;hTDP1 cells + 20 nM CPT, ATP luminescence, 48 h; Potency, µM (top dose mostly 46.2 µM), without a hit: top-dose activity change, negative = growth inhibition, most hits filed as inhibitors; hit rate 12% among 420,000; further: potency means the concentration at half of the fitted maximal effect; on the % scale 0 is the no-effect control and ±100 the full control effect; nearly all actives have a fitted effect of over 55% in size
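Chicken DT40 Tdp1-/- cells complemented with human TDP1, 400 cells/well, exposed to compounds plus 20 nM camptothecin for at least 48 h at 37 C; viability read as ATP content by CellTiter-Glo luminescence.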
TDP1 inh: blocks human tyrosyl-DNA phosphodiesterase 1; Q9NUW8; recombinant TDP1, AlphaScreen DNA substrate cleavage; Potency, µM (doses to about 130 µM), inactives show top-dose activity change, negative = inhibition, most hits filed as inhibitors; hit rate 0.28% among 350,000; AID 485290; further: potency means the concentration at half of the fitted maximal effect; on the % scale 0 is the no-effect control and ±100 the full control effect; nearly all actives have a fitted effect of over 40% in size
Target sequence (Q9NUW8 whole entry, looked up): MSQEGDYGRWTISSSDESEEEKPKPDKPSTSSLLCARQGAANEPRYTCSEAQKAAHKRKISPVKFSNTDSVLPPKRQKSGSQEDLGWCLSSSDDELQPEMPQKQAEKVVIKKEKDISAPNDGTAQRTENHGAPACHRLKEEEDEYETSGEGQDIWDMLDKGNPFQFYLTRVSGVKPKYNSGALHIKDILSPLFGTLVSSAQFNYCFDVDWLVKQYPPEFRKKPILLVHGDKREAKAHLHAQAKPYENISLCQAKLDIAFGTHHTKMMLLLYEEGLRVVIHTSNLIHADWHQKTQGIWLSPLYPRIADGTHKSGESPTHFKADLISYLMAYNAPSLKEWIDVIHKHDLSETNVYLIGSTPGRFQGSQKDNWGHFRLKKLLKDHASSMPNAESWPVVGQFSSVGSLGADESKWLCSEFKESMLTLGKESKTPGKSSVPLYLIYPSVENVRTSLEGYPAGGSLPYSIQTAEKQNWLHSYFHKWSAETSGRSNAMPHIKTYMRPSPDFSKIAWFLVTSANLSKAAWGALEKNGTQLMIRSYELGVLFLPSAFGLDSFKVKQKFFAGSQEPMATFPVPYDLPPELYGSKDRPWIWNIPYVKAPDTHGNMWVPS
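Tdp1 1 nM final; 15 min RT w/ cpd; substrate 15 nM, 5 min; beads 10 ug/ml, 10 min; AlphaScreen read. Neg ctrl: no enzyme.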
* = called active by the depositor; [ ] = another dose, or the depositor's remark. Most compounds without a hit are left out; they make up all but 19% or so of the library. Unless noted, the call rests on the fitted dose curve; in most records, active means well fitted curve in the direction sought with a large enough effect; inconclusive means small, poorly fitted or top-dose-only effect, or another doubt; inactive means no such curve, though single readings can be large; an effect the other way counts as inactive or inconclusive.

Cc1ccc(S(=O)(=O)N2CCN(C(=O)c3ccc4c(c3)OCO4)CC2)cc1 was read as DT40 TDP1 no CPT -23%, TGFb SMAD3 inh 0%, HepG2 tox -6%, IL1B secr inh -12 and DT40 TDP1 CPT inconclusive.
Cc1ccc(C)c(S(=O)(=O)c2cn(C)c3cc(N4CCCCC4C)c(F)cc3c2=O)c1 (centres undefined) was read as DT40 TDP1 no CPT 21µM*, TGFb SMAD3 inh 1%, HepG2 tox 5%, DT40 TDP1 CPT 21µM* and TDP1 inh 6%.
For CN(C)CCCNc1cc(-c2ccccc2)nc2cc(-c3cccc(F)c3)nn12 the results were DT40 TDP1 no CPT 7.3µM*, TGFb SMAD3 inh inconclusive, HepG2 tox -93%, IL1B secr inh -88* and DT40 TDP1 CPT inconclusive.
`COc1ccnc(CSC(N)=Nc2ccccc2C(F)(F)F)c1` gave DT40 TDP1 no CPT 15µM*, TGFb SMAD3 inh -19%, HepG2 tox -19%, IL1B secr inh 3, DT40 TDP1 CPT 26µM* and TDP1 inh -5%.
For CN1CCN(c2ccc(CNC(=O)C3(C)Cc4c(-c5ccc6c(c5)OCO6)ccnc4O3)cc2)CC1 (centres undefined) the results were DT40 TDP1 no CPT 15µM*, TGFb SMAD3 inh 18%, HepG2 tox -48%, IL1B secr inh inconclusive and DT40 TDP1 CPT inconclusive.
Screening Cc1cccc(OCC(=O)Nc2cc(C)c(O)c(-c3nc4ccccc4o3)c2)c1 returned DT40 TDP1 no CPT inconclusive, TGFb SMAD3 inh 35%, HepG2 tox 6% and DT40 TDP1 CPT 11µM*.
`Cc1ccc(S(=O)(=O)N2CCCCC2)cc1NC(=O)COC(=O)c1cccn1C` gave DT40 TDP1 no CPT inconclusive, TGFb SMAD3 inh -24%, HepG2 tox -19%, IL1B secr inh 15, DT40 TDP1 CPT inconclusive and TDP1 inh 2%.
Screening CCOc1ccccc1NC(=O)c1cc(=O)c2ccc(C)cc2o1 returned DT40 TDP1 no CPT -20%, TGFb SMAD3 inh -27%, HepG2 tox -2%, DT40 TDP1 CPT -2% and TDP1 inh -4%.
`Cc1ccc(NC(=O)CCCc2nc3ccccc3c(=O)[nH]2)c(Cl)c1` gave DT40 TDP1 no CPT 15µM*, TGFb SMAD3 inh 11%, HepG2 tox 1%, IL1B secr inh 4, DT40 TDP1 CPT 18µM* and TDP1 inh -1%.
For O=C(NC(c1ccc(F)cc1)c1ccc2ccccc2n1)C1CCN(Cc2ccc(Oc3ccccc3)cc2)CC1 (centres undefined) the results were DT40 TDP1 no CPT inconclusive, TGFb SMAD3 inh inconclusive, HepG2 tox -3%, IL1B secr inh -75* and DT40 TDP1 CPT inconclusive.
O=C(NCc1ccccc1F)c1ccc(CN2CC(=O)N3CCCCC3C2=O)cc1 (centres undefined) was read as DT40 TDP1 no CPT -6%, TGFb SMAD3 inh 1%, HepG2 tox -2%, DT40 TDP1 CPT -7% and TDP1 inh 0%.
For CCOC(=O)Cn1c2c(c(=N)c3ccccc31)CCC2 the results were DT40 TDP1 no CPT -18%, TGFb SMAD3 inh inconclusive, HepG2 tox 2%, IL1B secr inh 16, DT40 TDP1 CPT -10% and TDP1 inh 5%.
O=C(c1cccc(NS(=O)(=O)c2cccc(F)c2)c1)N1CCCC1 was read as DT40 TDP1 no CPT 6%, TGFb SMAD3 inh 2%, HepG2 tox 8%, IL1B secr inh 0, DT40 TDP1 CPT 3% and TDP1 inh 3%.
`CCCNC(=O)CCCCn1c(=S)[nH]c2c([nH]c3ccc(OC)cc32)c1=O` gave DT40 TDP1 no CPT 5.8µM*, TGFb SMAD3 inh -6%, HepG2 tox 15%, IL1B secr inh 6, DT40 TDP1 CPT 5.8µM* and TDP1 inh 6%.
For O=C(NCCc1ccccc1)c1ccc(-c2ccc(F)cc2)o1 the results were DT40 TDP1 no CPT -6%, TGFb SMAD3 inh -2%, HepG2 tox -18%, IL1B secr inh -54*, DT40 TDP1 CPT 3% and TDP1 inh 5%.
COc1ccc(OCc2cc(C(=O)N(C)Cc3cnccn3)no2)c(Cl)c1 was read as DT40 TDP1 no CPT -1%, TGFb SMAD3 inh -16%, HepG2 tox -17%, IL1B secr inh 38, DT40 TDP1 CPT 5% and TDP1 inh 7%[56.1 µM].
`CC(C)(C)c1cnnn1-c1ccc(C(=O)CCl)cc1` gave DT40 TDP1 no CPT 1.8µM*, TGFb SMAD3 inh 6%, HepG2 tox -16%, IL1B secr inh -106*, DT40 TDP1 CPT 1.3µM* and TDP1 inh 4%.
Screening Cn1c(=O)n(C)c2cc([N+](=O)[O-])c(N3CCN(S(=O)(=O)c4ccc(C(C)(C)C)cc4)CC3)cc21 returned DT40 TDP1 no CPT inconclusive, TGFb SMAD3 inh inconclusive, HepG2 tox -30%, IL1B secr inh -30, DT40 TDP1 CPT 21µM* and TDP1 inh 0%.
For O=C(c1ccc(Cl)cc1)N1CCOc2ccccc21 the results were DT40 TDP1 no CPT inconclusive, TGFb SMAD3 inh 0%, HepG2 tox -2%, IL1B secr inh -4 and DT40 TDP1 CPT inconclusive.
Screening O=C(CN1C(=O)/C(=C/c2ccc(F)cc2)SC1=S)N1CCN(CCc2ccccn2)CC1 returned DT40 TDP1 no CPT 2.3µM*, TGFb SMAD3 inh -20%, HepG2 tox -7%, IL1B secr inh -7, DT40 TDP1 CPT 6.5µM* and TDP1 inh 8%.
`COc1ccc(/C=C/C(=O)OCC(=O)Nc2ccc3c(c2)OCO3)cc1` gave DT40 TDP1 no CPT 0%, TGFb SMAD3 inh 1%, HepG2 tox 3%, IL1B secr inh 2, DT40 TDP1 CPT -26% and TDP1 inh 1%.
C=CC(=O)c1ccc(CCCCCC)cc1 was read as TDP1 inh 0%.
`O=C(CCCc1ccccc1)NC1CC(=O)N(c2ccc(F)cc2)C1` (centres undefined) gave DT40 TDP1 no CPT inconclusive, TGFb SMAD3 inh -3%, HepG2 tox -8%, DT40 TDP1 CPT inconclusive and TDP1 inh 0%.
Screening O=C1[C@H]2CCn3c(=O)n(-c4ccccc4)c(=O)n3[C@H]2[C@H](O)[C@H]2O[C@@H]12 returned TDP1 inh 8%[21 µM].
